Calls of active or inactive are those of the source. Unless noted, no rule for the calls is given here.
Assays:
[1] = system: XIP peptide (Xip251-270) binding; assay: small-molecule binders of XIP peptide, primary screen, biochemical, small-molecule microarray, fluorescence 635/667 nm, 0.1 µg/mL protein (AID 1182); settings: fluorescent protein binding, 635 nm, higher = more signal, called active from +8 up or from −8 down
XIP peptide (Xip251-270) = assay: small-molecule binders of XIP peptide, primary screen, biochemical, small-molecule microarray, fluorescence 635/667 nm, 0.5 µg/mL protein (AID 1183); settings: small-molecule microarray binding, fluorescence 635 nm; higher = more signal
[2] = Plasmodium falciparum growth inhibition, primary screen, strain 3D7, DAPI fluorescence, 100 nL (AID 1184);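 also: parasites grown inside human red blood cells in medium with human serum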; settings: P. falciparum 3D7 growth, 3 d, higher = more signal
[3] = target: Homeobox protein Hox-A13 (Mus musculus) (UniProt Q62424); assay: inhibitors of HoxA13-DNA binding, primary screen, biochemical, fluorescence polarization, labeled oligonucleotide (AID 1185); settings: 15 min, higher = more signal, called active from +8 up or from −8 down
Chain of Homeobox protein Hox-A13 (Mus musculus) (Q62424 whole entry, looked up): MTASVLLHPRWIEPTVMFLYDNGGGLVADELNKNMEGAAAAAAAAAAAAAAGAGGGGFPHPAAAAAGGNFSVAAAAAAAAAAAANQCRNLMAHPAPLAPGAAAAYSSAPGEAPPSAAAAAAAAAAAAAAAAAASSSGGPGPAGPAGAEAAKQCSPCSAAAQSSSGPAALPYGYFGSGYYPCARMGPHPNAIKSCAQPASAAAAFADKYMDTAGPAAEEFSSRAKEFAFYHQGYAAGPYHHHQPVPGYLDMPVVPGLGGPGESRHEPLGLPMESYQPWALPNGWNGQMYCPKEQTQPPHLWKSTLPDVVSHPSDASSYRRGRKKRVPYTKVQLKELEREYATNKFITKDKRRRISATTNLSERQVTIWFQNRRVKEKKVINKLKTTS

[4] = inhibitors of hydroxyurea-induced Chk1 phosphorylation, primary screen, imaging, HeLa, phospho-Chk1 antibody, percent positive cells (AID 1186); settings: hydroxyurea-induced phospho-Chk1 immunofluorescence imaging, higher = more signal
[5] = inhibitors of hydroxyurea-induced Chk1 phosphorylation, primary screen, imaging, HeLa, phospho-Chk1 nuclear intensity (AID 1187); settings: hydroxyurea-induced phospho-Chk1 immunofluorescence imaging, higher = more signal

Structure (SMILES) | composite z-score [1] | composite z-score (XIP peptide (Xip251-270)) | z-score [2] | z-score [3] | z-score [4] | z-score [5]
[N-]=[N+]=NCc1ccccc1[C@@H]1OC(c2ccc(OCCCO)cc2)=N[C@]1(CCS(=O)(=O)c1ccccc1)C(=O)N1CCCCC1 | 0.603 (inactive) | 0.772 | -2.23 | -1.6 (inactive) | 0.202 (inactive) | 0.161 (inactive)
CCCCC(=C=CC[C@@H](O)c1ccc(CO)o1)CCO | 0.54 (inactive) | 0.218 | 0.0728 | -4.16 (inactive) | -0.364 (inactive) | -0.13 (inactive)
CO[C@H]1O[C@H](CO)[C@@H](OC(=O)Nc2cccc(F)c2)[C@H](OC(=O)Nc2ccccc2)[C@H]1OC(=O)Nc1ccccc1 | 0.879 (inactive) | 0.882 | -2.38 | -5.97 (inactive) | -0.357 (inactive) | 0.161 (inactive)
COC(=O)c1c2oc(c1C(=O)OC)C(=O)NC1(CCCCC1)c1cn(nn1)C[C@H](Cc1ccccc1)NC(=O)N[C@H](CO)CC2 | 0.064 (inactive) | -0.271 | 0.196 | -4.41 (inactive) | -0.0736 (inactive) | -0.183 (inactive)
O=C1C2C=CC(C(O)c3ccc(-c4ccccc4)s3)N(Nc3ccccc3)C2C(=O)N1c1ccccc1 (stereo unspecified) | 0.57 (inactive) | 0.769 | -0.657 | -1.07 (inactive) | 0.484 (inactive) | 0.251 (inactive)
CCCCC(=C=CC[C@H](O)c1cccc(OCCO)c1)C[C@H](O)c1ccccn1 | 0.0547 (inactive) | 0.661 | -1.78 | -4.75 (inactive) | -0.949 (inactive) | -0.278 (inactive)
CO[C@H]1O[C@H](CO)[C@@H](OC(=O)Nc2ccccc2-c2ccccc2)[C@H](OC(=O)Nc2ccccc2-c2ccccc2)[C@@H]1OC(=O)Nc1ccccc1-c1ccccc1 | 0.979 (inactive) | 0.801 | -2.51 | -1.13 (inactive) | -0.0022 (inactive) | 0.119 (inactive)
CC1CC/C=C\[C@H]2OC34C=CCN(c5ccc6ccccc6c5)C(=O)[C@H]3N(CCO)C(=O)[C@@H]4C2C(=O)O1 (stereo partly specified) | 0.866 (inactive) | 0.492 | -0.607 | -5.51 (inactive) | -0.209 (inactive) | -0.434 (inactive)
CCCCC(O)C1C=CC2C(=O)N(C)C(=O)C2N1N1CCCCC1 (stereo unspecified) | 0.0433 (inactive) | 0.941 | -0.133 | -6.77 (inactive) | 0.492 (inactive) | 0.154 (inactive)
COC(=O)[C@@]1(Cc2ccc(OC)cc2)[C@H]2c3cc(C(=O)N4CCCC4)n(Cc4nc5ccccc5[nH]4)c3C[C@H]2CN1C(=O)c1ccccc1 | 1.01 (inactive) | 0.636 | -1.22 | -2.23 (inactive) | 0.732 (inactive) | 0.409 (inactive)
O=C(O)C1N=C(c2ccc(OCCCO)cc2)N(c2ccccc2)O1 (stereo unspecified) | 1.77 (inactive) | 0.852 | -0.112 | -2.98 (inactive) | -0.259 (inactive) | -0.229 (inactive)
CCOC(=O)C1=CCC(c2ccc(F)cc2)N(S(=O)(=O)c2ccc(C)cc2)C1 (stereo unspecified) | 0.428 (inactive) | 0.298 | 0.217 | -2.03 (inactive) | 0.447 (inactive) | -0.996 (inactive)
CCOC(=O)C[C@H]1[C@H](OC(=O)c2cc3ccccc3oc2=O)[C@@H](NC(=O)CC(C)C)c2cc(OCCCO)ccc2N1C(=O)c1ccccc1 | -0.131 (inactive) | 0.495 | -1.89 | -1.53 (inactive) | -0.315 (inactive) | 0.0139 (inactive)
COC(=O)C(CC#Cc1ccc2c(c1)[C@]1(C(=O)N2)[C@H](c2ccccc2OCCO)N2[C@H](c3ccccc3)[C@H](c3ccccc3)OC(=O)[C@H]2[C@@H]1C(=O)O)C(=O)OC | 0.117 (inactive) | 0.791 | 0.386 | -5.57 (inactive) | 0.0449 (inactive) | 0.426 (inactive)
CC(C)(C)OC(=O)CC[C@]1(C(=O)NCCN2CCOCC2)COC(c2ccc(OCCCO)cc2)=N1 | 1.16 (inactive) | 0.759 | 0.51 | -3.66 (inactive) | -0.131 (inactive) | 0.0826 (inactive)
NCCCCCNC(=O)[C@H]1C[C@H]2C(=O)N[C@@H](Cc3ccccc3)C(=O)N2[C@H]1c1cccc(OCCO)c1 | 1.51 (inactive) | 0.683 | -0.329 | -3.23 (inactive) | 0.0742 (inactive) | 0.304 (inactive)
